The full data set covers some 7,900 targets. This sample favours those with a hit. About 0.6% of all pairs of compound and target were hits.
Key:
Assay in all cases: log2 fold change, soluble protein after heating vs DMSO (PISA); higher = thermal stabilisation; K562 cells, 10 uM, 30 min; active = over 0.2 and 3.5 SD of the protein, either way, in both replicates (recomputed)
[1] = compound: C1=CC=C(C=C1)[C@H](COC2=CC3=C(C=C2)NC(=O)N3)NC(=O)C4=CC=CN(C4=O)CC5=CC(=C(C=C5)F)F
Summary of the method: (§1)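 K562 cells at 2×10^6 cells/mL were treated for 30 min with 10 μM compound, and aliquots were heated for 3 min over 48°C-58°C before pooling. Extraction used PBS with 0.5% NP-40 at 4°C, and soluble protein was the supernatant after 21,000xg for 90 min, measured by TMTpro 16plex LC-MS/MS with channel sums equalised. Thermal stability values, relative to control samples and from duplicates, are log2 fold changes.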

[2] = compound: CC1=C(SC2=C1C(=N[C@H](C3=NN=C(N32)C)CC(=O)N)C4=CC=C(C=C4)Cl)C
Summary of the method: as §1

[3] = compound: CC1=C2C(=CC=C1)N=C(N(C2=O)C3=CC=CC=C3C)CN4C=NC5=C(N=CN=C54)N
Summary of the method: as §1

[4] = compound: Cc1sc2c(c1C)C(c1ccc(Cl)cc1)=N[C@@H](CC(=O)OC(C)(C)C)c1nnc(C)n1-2
Summary of the method: as §1

[5] = compound: c1ccc([C@@H]2C[C@H]2NC2CCNCC2)cc1
Summary of the method: as §1

Measured: log2 fold change

SLC38A7 (UniProt Q9NVC3)
Chain of UniProt Q9NVC3 (Q9NVC3 whole entry, looked up): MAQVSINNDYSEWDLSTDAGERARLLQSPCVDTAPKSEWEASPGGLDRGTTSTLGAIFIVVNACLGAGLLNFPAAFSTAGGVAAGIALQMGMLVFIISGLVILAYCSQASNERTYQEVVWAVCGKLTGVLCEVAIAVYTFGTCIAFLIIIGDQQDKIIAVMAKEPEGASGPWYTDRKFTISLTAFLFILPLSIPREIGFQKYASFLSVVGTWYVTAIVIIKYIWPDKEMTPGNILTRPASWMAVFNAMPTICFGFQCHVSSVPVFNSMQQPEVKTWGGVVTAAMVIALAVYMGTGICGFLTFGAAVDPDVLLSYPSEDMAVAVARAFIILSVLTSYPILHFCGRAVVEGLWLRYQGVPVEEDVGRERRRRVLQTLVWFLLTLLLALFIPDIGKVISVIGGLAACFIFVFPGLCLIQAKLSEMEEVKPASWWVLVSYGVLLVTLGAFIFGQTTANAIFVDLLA
inactive: [1] 0.021 | [2] -0.031 | [3] -0.004 | [4] -0.035 | [5] 0.117

STEAP3 isoform 2 (UniProt Q658P3)
Chain of UniProt Q658P3 (Q658P3 whole entry, looked up): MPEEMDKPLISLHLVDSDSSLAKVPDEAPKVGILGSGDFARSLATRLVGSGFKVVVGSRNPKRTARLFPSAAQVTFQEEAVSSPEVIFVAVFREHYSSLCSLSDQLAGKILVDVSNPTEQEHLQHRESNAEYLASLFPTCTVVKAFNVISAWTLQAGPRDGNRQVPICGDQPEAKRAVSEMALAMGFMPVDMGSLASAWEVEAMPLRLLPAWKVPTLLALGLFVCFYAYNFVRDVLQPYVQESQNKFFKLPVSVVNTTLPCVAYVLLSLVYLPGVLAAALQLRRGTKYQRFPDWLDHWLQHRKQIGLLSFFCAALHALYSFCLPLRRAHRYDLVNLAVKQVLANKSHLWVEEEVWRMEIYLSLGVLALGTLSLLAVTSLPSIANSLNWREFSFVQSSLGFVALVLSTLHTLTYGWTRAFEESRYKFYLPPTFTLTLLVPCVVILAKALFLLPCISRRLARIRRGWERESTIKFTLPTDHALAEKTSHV
inactive: [1] -0.011 | [2] 0 | [3] 0.022 | [4] -0.034 | [5] -0.04

SMARCE1 (UniProt Q969G3)
Chain of UniProt Q969G3 (Q969G3 whole entry, looked up): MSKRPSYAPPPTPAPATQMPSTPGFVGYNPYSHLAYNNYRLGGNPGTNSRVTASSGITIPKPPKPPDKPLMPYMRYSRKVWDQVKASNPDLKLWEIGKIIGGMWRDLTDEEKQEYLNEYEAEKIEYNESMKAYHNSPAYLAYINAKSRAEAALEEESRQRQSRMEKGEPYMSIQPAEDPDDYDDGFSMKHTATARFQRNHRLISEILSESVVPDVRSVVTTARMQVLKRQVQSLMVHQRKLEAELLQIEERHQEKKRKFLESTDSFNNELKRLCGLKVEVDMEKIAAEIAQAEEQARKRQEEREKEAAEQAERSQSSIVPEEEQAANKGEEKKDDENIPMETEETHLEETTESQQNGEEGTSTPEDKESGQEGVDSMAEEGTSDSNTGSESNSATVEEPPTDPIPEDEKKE
inactive: [1] -0.156 | [2] -0.002 | [3] 0.338 | [4] 0.111 | [5] -0.051

TMBIM6 isoform 2 (UniProt P55061)
Chain of UniProt P55061 (P55061 whole entry, looked up): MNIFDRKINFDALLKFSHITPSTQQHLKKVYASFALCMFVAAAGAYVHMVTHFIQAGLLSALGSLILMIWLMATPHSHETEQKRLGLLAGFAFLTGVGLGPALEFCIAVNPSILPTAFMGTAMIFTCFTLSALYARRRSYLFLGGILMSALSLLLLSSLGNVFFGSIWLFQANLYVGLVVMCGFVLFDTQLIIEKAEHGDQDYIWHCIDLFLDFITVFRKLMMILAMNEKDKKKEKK
inactive: [1] -0.037 | [2] -0.022 | [3] 0.041 | [4] -0.03 | [5] 0.041

TBC1D23 (UniProt Q9NUY8)
Chain of UniProt Q9NUY8 (Q9NUY8 whole entry, looked up): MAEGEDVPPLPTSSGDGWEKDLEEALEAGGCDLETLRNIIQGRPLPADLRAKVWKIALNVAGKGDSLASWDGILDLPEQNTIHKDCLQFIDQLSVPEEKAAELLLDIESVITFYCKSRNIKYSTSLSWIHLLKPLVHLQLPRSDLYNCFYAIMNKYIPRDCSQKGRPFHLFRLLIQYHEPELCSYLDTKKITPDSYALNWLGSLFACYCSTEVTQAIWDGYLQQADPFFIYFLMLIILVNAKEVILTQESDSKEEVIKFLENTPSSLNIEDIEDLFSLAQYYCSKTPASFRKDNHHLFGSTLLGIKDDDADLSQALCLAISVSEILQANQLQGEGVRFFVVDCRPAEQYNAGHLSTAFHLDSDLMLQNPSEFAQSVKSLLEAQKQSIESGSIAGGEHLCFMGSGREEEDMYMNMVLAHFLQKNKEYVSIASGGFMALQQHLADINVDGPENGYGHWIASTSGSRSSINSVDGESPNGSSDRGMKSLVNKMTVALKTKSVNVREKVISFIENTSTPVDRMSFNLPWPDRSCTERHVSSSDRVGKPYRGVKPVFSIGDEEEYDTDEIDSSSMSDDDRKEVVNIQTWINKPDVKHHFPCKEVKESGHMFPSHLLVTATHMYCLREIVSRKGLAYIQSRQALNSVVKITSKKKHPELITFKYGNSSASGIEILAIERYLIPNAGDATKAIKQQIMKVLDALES
inactive: [1] -0.039 | [2] 0.068 | [3] 0.034 | [4] -0.003 | [5] -0.037

SSX2 (UniProt Q16385)
Chain of UniProt Q16385 (Q16385 whole entry, looked up): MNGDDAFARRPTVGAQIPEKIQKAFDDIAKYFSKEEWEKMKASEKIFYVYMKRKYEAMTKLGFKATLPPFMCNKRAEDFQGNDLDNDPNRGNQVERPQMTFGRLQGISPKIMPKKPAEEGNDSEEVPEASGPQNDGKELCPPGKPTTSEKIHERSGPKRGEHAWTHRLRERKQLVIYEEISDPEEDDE
inactive: [1] 0.008 | [2] -0.024 | [3] 0.038 | [4] -0.021 | [5] 0.023

SNRNP40 (UniProt Q96DI7)
Chain of UniProt Q96DI7 (Q96DI7 whole entry, looked up): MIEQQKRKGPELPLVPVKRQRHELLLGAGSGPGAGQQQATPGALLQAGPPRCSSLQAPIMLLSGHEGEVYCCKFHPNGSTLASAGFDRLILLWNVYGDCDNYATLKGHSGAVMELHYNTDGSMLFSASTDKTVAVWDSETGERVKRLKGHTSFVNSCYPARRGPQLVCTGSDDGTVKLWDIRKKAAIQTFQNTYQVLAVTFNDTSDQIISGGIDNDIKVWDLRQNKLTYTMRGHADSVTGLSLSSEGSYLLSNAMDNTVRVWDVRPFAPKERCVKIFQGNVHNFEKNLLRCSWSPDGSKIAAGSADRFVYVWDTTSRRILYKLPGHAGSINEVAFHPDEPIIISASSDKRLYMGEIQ
inactive: [1] 0.054 | [2] -0.023 | [3] 0.007 | [4] 0.071 | [5] 0.022

TANK (UniProt Q92844)
Chain of UniProt Q92844 (Q92844 whole entry, looked up): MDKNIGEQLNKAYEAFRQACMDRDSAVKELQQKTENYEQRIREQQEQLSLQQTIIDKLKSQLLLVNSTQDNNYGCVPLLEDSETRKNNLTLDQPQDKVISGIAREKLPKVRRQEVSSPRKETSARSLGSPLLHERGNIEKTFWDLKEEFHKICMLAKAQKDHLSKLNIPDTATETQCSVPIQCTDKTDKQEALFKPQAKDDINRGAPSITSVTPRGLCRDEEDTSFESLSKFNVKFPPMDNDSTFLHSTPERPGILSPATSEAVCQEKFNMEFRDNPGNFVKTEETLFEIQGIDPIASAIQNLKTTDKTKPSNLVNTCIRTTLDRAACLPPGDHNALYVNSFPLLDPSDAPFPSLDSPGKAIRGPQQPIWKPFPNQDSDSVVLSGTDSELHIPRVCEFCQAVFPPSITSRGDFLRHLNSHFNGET
inactive: [1] -0.001 | [2] -0.093 | [3] -0.019 | [4] 0.02 | [5] 0.026

SRCAP (UniProt Q6ZRS2)
inactive: [1] 0.074 | [2] 0.013 | [3] 0.101 | [4] -0.005 | [5] -0.136

SLC35A1 (UniProt P78382)
Chain of UniProt P78382 (P78382 whole entry, looked up): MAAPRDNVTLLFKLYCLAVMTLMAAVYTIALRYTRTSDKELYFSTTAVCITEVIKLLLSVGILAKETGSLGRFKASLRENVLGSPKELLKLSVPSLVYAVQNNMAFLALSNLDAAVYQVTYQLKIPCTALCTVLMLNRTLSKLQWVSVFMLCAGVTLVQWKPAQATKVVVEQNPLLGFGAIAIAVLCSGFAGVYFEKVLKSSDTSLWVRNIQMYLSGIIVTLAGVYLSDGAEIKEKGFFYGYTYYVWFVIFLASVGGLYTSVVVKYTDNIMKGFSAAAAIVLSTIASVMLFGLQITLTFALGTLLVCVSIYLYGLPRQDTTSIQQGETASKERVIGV
inactive: [1] -0.046 | [2] -0.108 | [3] 0.05 | [4] -0.07 | [5] 0.013

SRI (UniProt P30626)
Chain of UniProt P30626 (P30626 whole entry, looked up): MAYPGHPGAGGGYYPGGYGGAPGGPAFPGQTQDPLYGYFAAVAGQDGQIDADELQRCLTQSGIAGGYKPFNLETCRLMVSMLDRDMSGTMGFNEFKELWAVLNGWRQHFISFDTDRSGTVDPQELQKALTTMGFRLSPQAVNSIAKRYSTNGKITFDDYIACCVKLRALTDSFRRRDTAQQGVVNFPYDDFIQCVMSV
inactive: [1] -0.034 | [2] 0.111 | [3] 0.043 | [4] -0.093 | [5] -0.064

SNX5 (UniProt Q9Y5X3)
inactive: [1] -0.016 | [2] 0.045 | [3] 0.014 | [4] 0.04 | [5] -0.071

TBC1D5 isoform 2 (UniProt Q92609)
Chain of UniProt Q92609 (Q92609 whole entry, looked up): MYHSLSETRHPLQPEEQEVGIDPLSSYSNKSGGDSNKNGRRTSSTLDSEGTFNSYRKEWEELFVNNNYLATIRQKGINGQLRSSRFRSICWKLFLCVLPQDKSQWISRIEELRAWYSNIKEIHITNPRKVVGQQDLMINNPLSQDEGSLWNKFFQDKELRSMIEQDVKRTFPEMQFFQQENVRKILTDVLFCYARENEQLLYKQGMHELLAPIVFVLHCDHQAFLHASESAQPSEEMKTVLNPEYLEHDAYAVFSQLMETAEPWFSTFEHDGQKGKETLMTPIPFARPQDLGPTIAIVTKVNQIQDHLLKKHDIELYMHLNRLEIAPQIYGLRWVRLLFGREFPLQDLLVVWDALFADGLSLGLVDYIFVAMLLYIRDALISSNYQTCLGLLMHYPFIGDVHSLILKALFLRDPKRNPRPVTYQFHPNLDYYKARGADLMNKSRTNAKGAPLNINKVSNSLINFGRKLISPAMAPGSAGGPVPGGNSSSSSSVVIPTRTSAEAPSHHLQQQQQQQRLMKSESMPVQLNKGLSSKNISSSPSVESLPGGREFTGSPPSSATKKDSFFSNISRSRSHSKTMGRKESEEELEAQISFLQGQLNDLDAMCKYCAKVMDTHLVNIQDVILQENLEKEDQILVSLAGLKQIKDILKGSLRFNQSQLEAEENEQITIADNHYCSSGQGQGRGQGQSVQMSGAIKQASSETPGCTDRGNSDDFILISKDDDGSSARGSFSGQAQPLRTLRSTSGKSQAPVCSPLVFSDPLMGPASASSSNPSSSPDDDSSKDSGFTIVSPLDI
inactive: [1] -0.046 | [2] 0.055 | [3] 0.066 | [4] 0.003 | [5] -0.034
